Reference: the supplement of paper PMC10849652
Targets with a hit are over-represented here; the source holds about 7,900 in all. About 0.6% of all pairs of compound and target were hits. Unmarked numbers belong to inactive results.

Tests used:
Assay in all cases: log2 fold change, soluble protein after heating vs DMSO (PISA); higher = thermal stabilisation; K562 cells, 10 uM, 30 min; active = over 0.2 and 3.5 SD of the protein, either way, in both replicates (recomputed)
bafetinib = compound: Cc1ccc(NC(=O)c2ccc(CN3CC[C@H](N(C)C)C3)c(C(F)(F)F)c2)cc1Nc1nccc(-c2cncnc2)n1 [bafetinib]
Outline: (§1)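 K562 cells at 2×10^6 cells/mL were given 10 μM compound for 30 min. Aliquots then went through 3 min of heating across 48°C-58°C, were pooled, and were extracted in PBS with 0.5% NP-40 at 4°C, and the supernatant after 21,000xg for 90 min was quantified by TMTpro 16plex LC-MS/MS with channel sums equalised. Thermal stability relative to control samples, from duplicates, is given as log2 fold change.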

[1] = compound: Cc1cccc(CC(=O)N2CCc3c2ccc(-c2cn(C)c4ncnc(N)c24)c3F)n1
Outline: as §1

nilotinib = compound: Cc1cn(-c2cc(NC(=O)c3ccc(C)c(Nc4nccc(-c5cccnc5)n4)c3)cc(C(F)(F)F)c2)cn1 [nilotinib]
Outline: as §1

[2] = compound: Cc1nc(Nc2n[nH]c3c2CN(C(=O)N[C@H](CN(C)C)c2ccccc2)C3(C)C)c2sccc2n1
Outline: as §1

dasatinib = compound: Cc1nc(Nc2ncc(C(=O)Nc3c(C)cccc3Cl)s2)cc(N2CCN(CCO)CC2)n1 [dasatinib]
Outline: as §1

[3] = compound: Cc1ncc(-c2ccnc(Nc3ccc(S(C)(=O)=O)cc3)n2)n1C(C)C
Outline: as §1

[4] = compound: Cn1cc(-c2ccc3c(c2)CCN3C(=O)Cc2cccc(C(F)(F)F)c2)c2c(N)ncnc21
Outline: as §1

[5] = compound: Cn1cc(-c2ccc3nnc(C(F)(F)c4ccc5ncccc5c4)n3n2)cn1
Outline: as §1

tipifarnib = compound: Cn1cncc1[C@@](N)(c1ccc(Cl)cc1)c1ccc2c(c1)c(-c1cccc(Cl)c1)cc(=O)n2C [tipifarnib]
Outline: as §1

mubritinib = compound: FC(F)(F)c1ccc(/C=C/c2nc(COc3ccc(CCCCn4ccnn4)cc3)co2)cc1 [mubritinib]
Outline: as §1

UniProt Q86WA6, sequence (Q86WA6 whole entry, looked up): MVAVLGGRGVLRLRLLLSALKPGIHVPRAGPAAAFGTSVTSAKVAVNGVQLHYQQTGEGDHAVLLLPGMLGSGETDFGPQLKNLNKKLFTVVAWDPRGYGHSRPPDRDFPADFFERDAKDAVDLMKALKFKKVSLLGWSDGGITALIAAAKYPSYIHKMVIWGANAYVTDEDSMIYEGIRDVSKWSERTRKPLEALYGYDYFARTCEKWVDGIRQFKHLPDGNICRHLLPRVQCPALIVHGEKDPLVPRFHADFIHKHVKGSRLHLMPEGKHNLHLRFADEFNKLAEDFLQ
UniProt Q13535, sequence (Q13535 whole entry, looked up): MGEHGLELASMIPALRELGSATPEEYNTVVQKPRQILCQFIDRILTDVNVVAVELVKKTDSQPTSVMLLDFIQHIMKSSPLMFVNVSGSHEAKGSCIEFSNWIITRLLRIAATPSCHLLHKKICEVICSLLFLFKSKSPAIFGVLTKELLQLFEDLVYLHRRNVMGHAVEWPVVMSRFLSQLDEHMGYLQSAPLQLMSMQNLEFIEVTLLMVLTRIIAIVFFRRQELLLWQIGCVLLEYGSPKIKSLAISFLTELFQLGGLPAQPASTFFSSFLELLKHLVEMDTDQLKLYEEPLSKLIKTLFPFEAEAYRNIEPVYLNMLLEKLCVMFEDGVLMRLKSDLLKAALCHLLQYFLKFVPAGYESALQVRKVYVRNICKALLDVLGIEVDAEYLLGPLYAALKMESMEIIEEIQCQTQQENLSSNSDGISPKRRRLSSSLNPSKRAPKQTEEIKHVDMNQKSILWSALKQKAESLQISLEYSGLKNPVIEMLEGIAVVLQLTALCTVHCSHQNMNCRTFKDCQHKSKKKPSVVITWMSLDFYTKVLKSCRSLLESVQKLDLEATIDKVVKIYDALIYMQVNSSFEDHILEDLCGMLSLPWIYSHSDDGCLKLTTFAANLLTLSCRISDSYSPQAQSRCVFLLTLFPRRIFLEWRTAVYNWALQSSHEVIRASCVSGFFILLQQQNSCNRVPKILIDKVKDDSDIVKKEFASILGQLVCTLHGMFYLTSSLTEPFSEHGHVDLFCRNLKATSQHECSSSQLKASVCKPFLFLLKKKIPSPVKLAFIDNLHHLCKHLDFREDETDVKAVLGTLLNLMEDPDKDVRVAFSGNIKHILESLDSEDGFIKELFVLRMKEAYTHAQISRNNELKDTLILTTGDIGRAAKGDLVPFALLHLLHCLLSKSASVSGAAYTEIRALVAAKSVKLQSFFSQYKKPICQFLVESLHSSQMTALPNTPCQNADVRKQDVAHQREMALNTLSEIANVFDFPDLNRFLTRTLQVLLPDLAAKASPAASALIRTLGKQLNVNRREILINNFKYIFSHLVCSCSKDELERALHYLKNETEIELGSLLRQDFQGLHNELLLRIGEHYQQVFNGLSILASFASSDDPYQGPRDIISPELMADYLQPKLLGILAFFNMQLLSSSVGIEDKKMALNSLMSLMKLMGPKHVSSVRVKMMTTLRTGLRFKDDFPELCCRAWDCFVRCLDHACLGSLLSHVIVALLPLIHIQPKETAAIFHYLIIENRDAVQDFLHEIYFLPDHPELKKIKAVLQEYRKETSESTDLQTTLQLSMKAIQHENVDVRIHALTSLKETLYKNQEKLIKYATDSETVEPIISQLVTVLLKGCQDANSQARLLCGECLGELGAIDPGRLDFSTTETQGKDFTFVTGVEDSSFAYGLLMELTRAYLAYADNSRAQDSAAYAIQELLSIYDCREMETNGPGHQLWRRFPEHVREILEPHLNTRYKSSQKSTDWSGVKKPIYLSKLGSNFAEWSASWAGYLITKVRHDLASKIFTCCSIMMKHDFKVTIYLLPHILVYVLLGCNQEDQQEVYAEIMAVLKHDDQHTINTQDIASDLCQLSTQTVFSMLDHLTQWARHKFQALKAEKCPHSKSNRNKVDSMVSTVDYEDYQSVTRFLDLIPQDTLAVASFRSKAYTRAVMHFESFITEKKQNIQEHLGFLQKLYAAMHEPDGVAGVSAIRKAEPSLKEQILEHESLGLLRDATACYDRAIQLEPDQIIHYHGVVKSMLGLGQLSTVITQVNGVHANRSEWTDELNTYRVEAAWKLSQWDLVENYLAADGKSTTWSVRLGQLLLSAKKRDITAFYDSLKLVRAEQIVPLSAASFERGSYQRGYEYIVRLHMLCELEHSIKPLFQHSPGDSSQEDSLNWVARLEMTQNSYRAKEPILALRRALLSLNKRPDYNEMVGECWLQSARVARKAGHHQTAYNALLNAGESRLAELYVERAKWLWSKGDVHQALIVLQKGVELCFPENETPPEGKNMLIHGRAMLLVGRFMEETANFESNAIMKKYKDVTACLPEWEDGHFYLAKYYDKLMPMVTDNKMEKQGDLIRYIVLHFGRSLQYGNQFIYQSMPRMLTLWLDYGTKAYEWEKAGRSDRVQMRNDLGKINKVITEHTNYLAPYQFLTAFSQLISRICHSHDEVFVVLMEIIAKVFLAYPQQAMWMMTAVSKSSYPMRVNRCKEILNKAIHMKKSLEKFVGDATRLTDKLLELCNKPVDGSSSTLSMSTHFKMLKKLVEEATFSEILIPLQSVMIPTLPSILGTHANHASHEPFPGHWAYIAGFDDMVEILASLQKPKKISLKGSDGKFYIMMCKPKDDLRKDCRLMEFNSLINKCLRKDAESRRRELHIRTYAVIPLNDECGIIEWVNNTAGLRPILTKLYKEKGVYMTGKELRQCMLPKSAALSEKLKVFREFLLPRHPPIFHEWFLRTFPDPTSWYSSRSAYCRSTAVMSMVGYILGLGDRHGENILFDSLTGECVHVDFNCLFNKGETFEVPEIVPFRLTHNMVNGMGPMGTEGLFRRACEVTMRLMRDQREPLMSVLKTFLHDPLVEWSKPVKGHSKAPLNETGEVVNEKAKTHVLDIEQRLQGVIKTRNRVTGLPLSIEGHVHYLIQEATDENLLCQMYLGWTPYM
UniProt Q14457, sequence (Q14457 whole entry, looked up): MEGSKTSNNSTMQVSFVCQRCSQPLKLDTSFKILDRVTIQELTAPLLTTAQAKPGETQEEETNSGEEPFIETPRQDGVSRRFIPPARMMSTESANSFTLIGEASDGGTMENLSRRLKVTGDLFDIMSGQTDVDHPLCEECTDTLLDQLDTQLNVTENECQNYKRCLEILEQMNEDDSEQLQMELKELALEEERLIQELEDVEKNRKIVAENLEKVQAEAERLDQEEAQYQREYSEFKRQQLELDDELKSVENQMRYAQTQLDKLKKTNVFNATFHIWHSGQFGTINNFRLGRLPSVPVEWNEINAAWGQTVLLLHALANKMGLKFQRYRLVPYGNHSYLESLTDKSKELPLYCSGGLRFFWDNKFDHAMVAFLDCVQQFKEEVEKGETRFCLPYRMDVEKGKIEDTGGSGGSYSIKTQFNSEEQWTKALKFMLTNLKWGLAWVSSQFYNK
UniProt Q9UEY8, sequence (Q9UEY8 whole entry, looked up): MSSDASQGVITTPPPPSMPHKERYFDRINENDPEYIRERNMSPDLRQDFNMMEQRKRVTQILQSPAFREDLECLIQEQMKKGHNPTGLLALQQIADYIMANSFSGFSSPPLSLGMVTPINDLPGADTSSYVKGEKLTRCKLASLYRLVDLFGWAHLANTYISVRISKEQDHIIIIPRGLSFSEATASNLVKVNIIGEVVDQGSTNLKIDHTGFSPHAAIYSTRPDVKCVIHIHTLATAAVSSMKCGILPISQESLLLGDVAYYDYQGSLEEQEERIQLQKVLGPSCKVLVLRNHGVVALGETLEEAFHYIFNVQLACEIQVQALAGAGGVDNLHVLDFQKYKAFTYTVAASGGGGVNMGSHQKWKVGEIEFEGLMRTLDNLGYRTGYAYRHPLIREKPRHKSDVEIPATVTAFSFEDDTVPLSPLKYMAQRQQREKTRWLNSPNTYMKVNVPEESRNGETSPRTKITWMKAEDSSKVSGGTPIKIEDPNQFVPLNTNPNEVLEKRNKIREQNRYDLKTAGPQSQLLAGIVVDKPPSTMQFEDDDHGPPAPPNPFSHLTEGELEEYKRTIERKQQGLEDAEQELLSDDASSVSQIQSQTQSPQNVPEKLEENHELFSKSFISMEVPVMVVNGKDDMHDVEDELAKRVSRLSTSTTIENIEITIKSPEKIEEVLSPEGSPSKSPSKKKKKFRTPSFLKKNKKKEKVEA
UniProt P42330, sequence (P42330 whole entry, looked up): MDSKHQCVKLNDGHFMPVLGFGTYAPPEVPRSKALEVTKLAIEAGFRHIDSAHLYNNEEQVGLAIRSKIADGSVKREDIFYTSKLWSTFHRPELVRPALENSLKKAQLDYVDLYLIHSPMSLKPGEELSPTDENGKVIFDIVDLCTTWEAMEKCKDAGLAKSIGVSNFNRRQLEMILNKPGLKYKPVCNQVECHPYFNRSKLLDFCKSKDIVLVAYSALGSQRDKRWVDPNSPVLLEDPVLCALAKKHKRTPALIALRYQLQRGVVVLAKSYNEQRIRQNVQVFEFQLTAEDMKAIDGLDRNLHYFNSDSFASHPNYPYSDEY
UniProt Q8N6H7, sequence (Q8N6H7 whole entry, looked up): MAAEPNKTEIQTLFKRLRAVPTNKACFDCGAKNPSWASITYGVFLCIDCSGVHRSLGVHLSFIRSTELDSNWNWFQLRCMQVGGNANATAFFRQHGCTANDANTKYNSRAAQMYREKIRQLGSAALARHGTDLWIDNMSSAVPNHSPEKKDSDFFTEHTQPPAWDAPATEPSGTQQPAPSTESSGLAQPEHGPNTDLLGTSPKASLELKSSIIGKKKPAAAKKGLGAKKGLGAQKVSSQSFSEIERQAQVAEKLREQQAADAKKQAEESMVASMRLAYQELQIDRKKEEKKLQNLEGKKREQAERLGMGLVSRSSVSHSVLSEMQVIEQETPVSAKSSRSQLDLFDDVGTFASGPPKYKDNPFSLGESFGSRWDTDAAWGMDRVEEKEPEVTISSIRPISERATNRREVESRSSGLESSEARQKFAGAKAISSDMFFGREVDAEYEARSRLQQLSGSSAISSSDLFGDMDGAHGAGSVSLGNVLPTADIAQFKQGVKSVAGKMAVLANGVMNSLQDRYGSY

| Target | log2 fold change (bafetinib) | log2 fold change [1] | log2 fold change (nilotinib) | log2 fold change [2] | log2 fold change (dasatinib) | log2 fold change [3] | log2 fold change [4] | log2 fold change [5] | log2 fold change (tipifarnib) | log2 fold change (mubritinib) |
| --- | --- | --- | --- | --- | --- | --- | --- | --- | --- | --- |
| ATP1A1 (UniProt P05023) | 0.018 | 0.102 | 0.062 | 0.008 | 0.07 | 0.005 | 0.04 | 0.001 | -0.011 | 0.023 |
| ARFGAP2 (UniProt Q8N6H7) | -0.006 | -0.008 | -0.045 | -0.063 | -0.096 | 0.035 | -0.024 | -0.024 | -0.059 | 0.041 |
| AARSD1 isoform 3 (UniProt Q9BTE6) | 0.009 | 0.065 | -0.013 | -0.038 | -0.062 | 0.031 | -0.004 | 0.002 | 0.022 | 0.064 |
| ALDH18A1 (UniProt P54886) | -0.206 | 0.071 | -0.3 | -0.15 | -0.133 | 0.042 | -0.202 | -0.128 | -0.141 | -0.561 (active) |
| AKAP8 (UniProt O43823) | -0.051 | -0.008 | -0.001 | -0.044 | -0.155 | -0.042 | -0.007 | -0.049 | 0.022 | 0.028 |
| BECN1 (UniProt Q14457) | 0.063 | -0.032 | 0.032 | -0.025 | -0.072 | 0.076 | -0.015 | -0.038 | -0.003 | 0.023 |
| BPHL (UniProt Q86WA6) | -0.005 | 0.002 | -0.032 | -0.034 | -0.032 | -0.021 | 0.082 | 0.009 | 0.032 | -0.008 |
| ATR (UniProt Q13535) | -0.036 | -0.028 | -0.07 | 0.036 | -0.123 | -0.054 | 0.012 | 0.039 | -0.022 | -0.013 |
| ALDH2 (UniProt P05091) | 0.009 | -0.02 | 0.006 | -0.016 | -0.034 | 0.019 | 0.072 | 0.059 | -0.005 | 0.07 |
| ANXA5 (UniProt P08758) | 0.019 | 0.058 | -0.015 | -0.052 | -0.079 | 0.006 | 0.017 | 0.025 | -0.061 | 0.009 |
| AKR1C3 (UniProt P42330) | 0.018 | -0.03 | 0.025 | 0.004 | -0.038 | 0.078 | 0.068 | 0.557 (active) | 0.862 (active) | -0.147 |
| ADD3 (UniProt Q9UEY8) | 0.008 | -0.008 | 0.031 | -0.004 | 0.072 | -0.096 | 0.028 | -0.016 | 0.009 | 0.038 |
| ASH2L (UniProt Q9UBL3) | 0 | -0.013 | -0.008 | -0.041 | -0.004 | 0.013 | -0.07 | -0.017 | -0.041 | -0.023 |
| AK6 (UniProt Q9Y3D8) | 0.021 | -0.018 | -0.141 | -0.143 | -0.288 | -0.015 | 0 | 0.025 | -0.144 | -0.114 |
| ARFRP1 (UniProt Q13795) | 0.025 | 0.327 (active) | -0.061 | -0.014 | -0.017 | 0.112 | 0.11 | -0.003 | -0.069 | -0.019 |
